The results in this text go back to publication PMC4336329 (PLoS ONE, 2015).

SMILES strings stand for the structures. About 14,000 (4.5%) of roughly 310,000 compounds showed an effect of 50% or more. The effect is printed as a negative number. What follows is part of a selection rich in strong results, with near analogues and random picks from the rest.
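Further: peak tail current of the secondary pulse compared with the same well before compound.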

The target of the test is human ether-à-go-go-related gene (hERG) potassium channel (human, UniProt Q12809). Nature of the test: primary screen, population patch clamp on CHO cells stably expressing hERG; higher = less effect of the substance.
human ether-à-go-go-related gene (hERG) potassium channel, sequence (Q12809 whole entry, looked up): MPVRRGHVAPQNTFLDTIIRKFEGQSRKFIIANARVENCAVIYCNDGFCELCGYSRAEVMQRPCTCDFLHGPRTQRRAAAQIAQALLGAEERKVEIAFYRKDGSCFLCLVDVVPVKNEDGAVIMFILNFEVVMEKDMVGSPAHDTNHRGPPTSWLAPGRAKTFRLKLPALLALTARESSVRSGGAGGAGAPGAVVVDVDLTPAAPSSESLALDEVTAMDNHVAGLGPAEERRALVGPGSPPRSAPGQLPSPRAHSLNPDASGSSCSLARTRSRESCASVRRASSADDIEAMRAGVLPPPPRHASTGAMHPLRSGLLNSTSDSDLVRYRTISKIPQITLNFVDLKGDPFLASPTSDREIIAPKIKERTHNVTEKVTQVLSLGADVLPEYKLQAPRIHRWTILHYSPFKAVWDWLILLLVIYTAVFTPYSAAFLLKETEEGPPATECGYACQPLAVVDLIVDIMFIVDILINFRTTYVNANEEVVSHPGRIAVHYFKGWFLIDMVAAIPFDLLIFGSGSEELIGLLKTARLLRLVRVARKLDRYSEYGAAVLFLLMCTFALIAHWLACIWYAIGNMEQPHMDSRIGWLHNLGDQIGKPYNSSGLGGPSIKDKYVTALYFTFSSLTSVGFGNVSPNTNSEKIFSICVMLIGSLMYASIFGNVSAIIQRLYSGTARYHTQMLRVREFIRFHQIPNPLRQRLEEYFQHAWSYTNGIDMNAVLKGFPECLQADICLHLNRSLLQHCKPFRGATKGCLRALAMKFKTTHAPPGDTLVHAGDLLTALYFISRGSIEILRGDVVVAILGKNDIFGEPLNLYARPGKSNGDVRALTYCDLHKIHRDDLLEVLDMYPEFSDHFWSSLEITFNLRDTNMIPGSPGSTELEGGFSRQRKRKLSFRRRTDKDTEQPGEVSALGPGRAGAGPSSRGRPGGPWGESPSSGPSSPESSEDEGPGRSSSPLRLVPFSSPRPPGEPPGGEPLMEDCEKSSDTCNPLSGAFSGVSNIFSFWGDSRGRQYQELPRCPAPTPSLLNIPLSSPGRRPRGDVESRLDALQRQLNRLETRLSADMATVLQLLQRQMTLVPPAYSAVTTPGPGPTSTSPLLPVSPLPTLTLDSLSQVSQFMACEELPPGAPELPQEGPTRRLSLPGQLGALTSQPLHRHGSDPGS
As for `O=S(=O)(NC1CCCCCC1)c1cccc2cccnc12`, the “hERG current change (%, negative = inhibition) at 10uM” value turned out to be 5.29%.

In the case of `CCOc1ccc(-c2nnc3ccc(SCC(=O)N4CCCCC4)nn23)cc1`, the “hERG current change (%, negative = inhibition) at 10uM” value was -5.88%.

As to `COc1ccc(Nc2nc(N)nc(CN3CCOCC3)n2)cc1`, the “hERG current change (%, negative = inhibition) at 10uM” value is -5.46%.

For `CC(C)CCNC(=O)C12CN(Cc3ccccc3)CC1C(c1ccc([N+](=O)[O-])cc1)=NO2` (centres unmarked), the “hERG current change (%, negative = inhibition) at 10uM” value is on record as -53.1%.

With `CCn1c2ccccc2c2cc(NC(=O)CSc3nnc(-c4ccc(OC)cc4)n3N)ccc21`, the “hERG current change (%, negative = inhibition) at 10uM” value is on record as -10.9%.

As to `CCc1c(O)nc(SCC(=O)Nc2cc(C)on2)n(-c2ccccc2)c1=O`, the “hERG current change (%, negative = inhibition) at 10uM” value is recorded as 3.39%.

As to `Cc1ccc(SCC(=O)Nc2oc(C)c3c(C)n[nH]c(=O)c23)cc1C`, the “hERG current change (%, negative = inhibition) at 10uM” value is given as -27.6%.

Take `Cc1c(NC(=O)/C=C/c2cn(-c3ccccc3)nc2-c2ccc(F)cc2)c(=O)n(-c2ccccc2)n1C`: the “hERG current change (%, negative = inhibition) at 10uM” value is 7.47%.

On to `CCC(Cc1ccccc1)NC(=O)c1ccc2nc(N3CCOCC3)sc2c1` (centres unmarked), for which the “hERG current change (%, negative = inhibition) at 10uM” value was -46.5%.

Consider `CC(=O)Nc1ccc(NC(=O)CN2CCCC(C)C2)c(Cl)c1` (centres unmarked), for which the “hERG current change (%, negative = inhibition) at 10uM” value is -5.17%.

For the compound `O=C(CCNS(=O)(=O)c1ccccc1F)N1CCN(C/C=C/c2ccccc2)CC1`, the “hERG current change (%, negative = inhibition) at 10uM” value is on record as -47.8%.

Turning to `CC(C)C[C@@H](COc1ccccc1)N1CCN(Cc2ccccc2)CCC1=O`, the “hERG current change (%, negative = inhibition) at 10uM” value is on record as -35.4%.

In the case of `CCOC(=O)c1ccccc1NC(=O)COC(=O)CCC(=O)c1ccccc1`, the “hERG current change (%, negative = inhibition) at 10uM” value was 16.3%.

As to `COCCn1c(CN2CCN(c3cccc(Cl)c3)CC2)nc2c1c(=O)n(C)c(=O)n2C`, the “hERG current change (%, negative = inhibition) at 10uM” value is -53.9%.

With `O=C(O)c1cc(-c2ccc(Cl)cc2)n(-c2ccccc2)n1`, the “hERG current change (%, negative = inhibition) at 10uM” value came to 30.3%.

For `CC1CCN(CCCNC(=O)c2nn(C)c3c2CS(=O)(=O)c2ccccc2-3)CC1`, the “hERG current change (%, negative = inhibition) at 10uM” value is -23.6%.

Consider `CC1CN(CCOc2ccc(F)cc2)CC(C)O1.O=C(O)C(=O)O` (centres unmarked), for which the “hERG current change (%, negative = inhibition) at 10uM” value is 6.81%.

Consider `CN(Cc1c(O)ccc2c1oc(=O)c1ccccc12)C1CCCCC1`, for which the “hERG current change (%, negative = inhibition) at 10uM” value amounted to -42.8%.

In the case of `COC(=O)CN1C(=O)[C@H]2[C@@H](c3ccc(C)o3)N3C(=O)CN(Cc4ccccn4)C(=O)[C@@]3(Cc3ccccc3)[C@H]2C1=O`, the “hERG current change (%, negative = inhibition) at 10uM” value is given as 21.5%.

Turning to `CCn1cc(C(=O)N2CCN(c3ccccn3)CC2)c(=O)c2cc(S(=O)(=O)N3CCC(C)CC3)ccc21`, the “hERG current change (%, negative = inhibition) at 10uM” value was -55.9%.

In the case of `Cc1cccc(C(=O)NCC(=O)N2CCC2)c1`, the “hERG current change (%, negative = inhibition) at 10uM” value was 2.59%.

As to `CCn1nc(C)c(CN2CCC(C(=O)Nc3cccc(-c4cccc(F)c4)c3)CC2)c1C`, the “hERG current change (%, negative = inhibition) at 10uM” value was -67%.

Consider `CCOC(=O)C1(Cc2ccc(Cl)cc2)CCN(C(C)Cc2ccc(O)c(OC)c2)CC1` (centres unmarked), for which the “hERG current change (%, negative = inhibition) at 10uM” value is given as -70.8%.

As for `COc1ccc(NC(=O)COC(=O)C2CC(=O)N(Cc3ccc(C)cc3)C2)cc1` (centres unmarked), the “hERG current change (%, negative = inhibition) at 10uM” value is given as -12.7%.

Turning to `O=C(CSc1ncnc2sccc12)Nc1ccccc1`, the “hERG current change (%, negative = inhibition) at 10uM” value is reported as 21.2%.

Turning to `COC(=O)c1ccccc1NC=C1C(=O)OC2(CCCCC2)OC1=O`, the “hERG current change (%, negative = inhibition) at 10uM” value is recorded as -1.07%.

As to `O=C1N(C2CCCC2)C[C@@H]2C[C@@H](c3cccn3-c3nccs3)N3CCC[C@@]123`, the “hERG current change (%, negative = inhibition) at 10uM” value is given as -66.6%.

As to `CC(CNCc1ccc2c(c1)OCO2)NCc1ccc2c(c1)OCO2` (centres unmarked), the “hERG current change (%, negative = inhibition) at 10uM” value is on record as -54.5%.

`COc1ccc(CC(=O)N(Cc2ccccc2)c2ccccc2)cc1S(=O)(=O)N1CCOCC1`: the “hERG current change (%, negative = inhibition) at 10uM” value worked out at 1.07%.

On to `Cc1ccc(OCC(=O)N2CCN(c3nnc(-c4ccc(C)cc4)c4ccccc34)CC2)cc1`, for which the “hERG current change (%, negative = inhibition) at 10uM” value is recorded as -49.3%.

With `Cn1c(N/N=C/c2c[nH]c3ccccc23)nc2ccccc21`, the “hERG current change (%, negative = inhibition) at 10uM” value was -46.7%.

On to `Cc1c(Cl)cccc1-c1ccc(C(=O)N2CCN(c3ccc([N+](=O)[O-])cc3)CC2)o1`, for which the “hERG current change (%, negative = inhibition) at 10uM” value is -14%.

Consider `CCNC(=O)OCC12CC3CC(CC(C3)C1)C2`, for which the “hERG current change (%, negative = inhibition) at 10uM” value was -5.85%.

Turning to `COC(=O)c1ccc(-c2nc(CN3CCC(C(=O)N4CCOCC4)CC3)c(C)o2)cc1`, the “hERG current change (%, negative = inhibition) at 10uM” value is -7.65%.

In the case of `CC1(C)CC(=O)C2=C(C1)NC(=O)C21C(C(=O)OC(C)(C)C)=C(N)Oc2ccc(Br)cc21` (centres unmarked), the “hERG current change (%, negative = inhibition) at 10uM” value is given as -13.1%.

`CCOC(=O)N1CCN(C(=O)CSc2ccc3nnc(-c4ccccn4)n3n2)CC1`: the “hERG current change (%, negative = inhibition) at 10uM” value is -36%.

As for `CNC(=O)NC(=O)C(C)OC(=O)c1cc2c(s1)CCCCC2` (centres unmarked), the “hERG current change (%, negative = inhibition) at 10uM” value came out at -7.89%.

As for `CCOC(=O)c1nn(-c2ccc([N+](=O)[O-])cc2)cc1O`, the “hERG current change (%, negative = inhibition) at 10uM” value is recorded as 2.65%.

As for `Cn1c(C(=O)N2CCCC(C(=O)c3ccc(C(F)(F)F)cc3)C2)cc(=O)n(C)c1=O` (centres unmarked), the “hERG current change (%, negative = inhibition) at 10uM” value is reported as -71.7%.

As to `CCOC(=O)C1(CCOc2ccccc2)CCN(Cc2ccc(O)c(Cl)c2)CC1`, the “hERG current change (%, negative = inhibition) at 10uM” value is recorded as -53%.

For the compound `CCN(CC)C(=O)CSc1ccccc1N`, the “hERG current change (%, negative = inhibition) at 10uM” value is listed as 13%.

As to `COc1ccccc1N1CCN(C2CCCN(Cc3ccc(Cl)cc3)C2)CC1` (centres unmarked), the “hERG current change (%, negative = inhibition) at 10uM” value is -41.1%.

Take `CCc1ccc(OCC(O)CN2CCCC2)cc1.Cl` (centres unmarked): the “hERG current change (%, negative = inhibition) at 10uM” value was -13.8%.

For `COc1cccc(OC)c1C(=O)Nc1c(C(=O)N2CCN(c3ccccn3)CC2)oc2ccccc12`, the “hERG current change (%, negative = inhibition) at 10uM” value is -61.6%.

For `CCOC(=O)C(=O)Nc1nc(-c2ccccc2)c(-c2ccccc2)o1`, the “hERG current change (%, negative = inhibition) at 10uM” value is -32.1%.

Regarding `Cl.OC(COc1ccccc1F)CN1CCC(Cc2ccccc2)CC1` (centres unmarked), the “hERG current change (%, negative = inhibition) at 10uM” value was -76.2%.

Regarding `O=C(O)C1CCCC2CN3CCc4c([nH]c5ccccc45)C3C(O)C21` (centres unmarked), the “hERG current change (%, negative = inhibition) at 10uM” value was 13.7%.

`COc1ccc(N2CCN(C(=O)COc3ccc4c(C)cc(=O)oc4c3)CC2)cc1`: the “hERG current change (%, negative = inhibition) at 10uM” value is -16.5%.

Consider `Cc1[nH]nc2c1C(c1ccco1)C(C#N)=C(N)O2` (centres unmarked), for which the “hERG current change (%, negative = inhibition) at 10uM” value is 18.4%.

On to `CCN(CC)C(=O)C1CCCN(Cc2ccc3ccccc3c2)C1` (centres unmarked), for which the “hERG current change (%, negative = inhibition) at 10uM” value amounted to -19%.

On to `COc1cccc(CN2CCCN(S(=O)(=O)c3ccc(Br)cc3)CC2)c1`, for which the “hERG current change (%, negative = inhibition) at 10uM” value was -58.6%.

Consider `COc1ccc(S(=O)(=O)N(C)C)cc1NC(C)C(=O)Nc1cccc(C#N)c1` (centres unmarked), for which the “hERG current change (%, negative = inhibition) at 10uM” value is on record as -23.5%.

For the compound `CC1CCCN(Cc2cnc(Cl)s2)C1` (centres unmarked), the “hERG current change (%, negative = inhibition) at 10uM” value stood at 13%.

Turning to `O=C(Nc1cccc(F)c1)c1ccc2ncsc2c1`, the “hERG current change (%, negative = inhibition) at 10uM” value is on record as 9.49%.

For `Cc1ccc(/C=N/NC(=O)CSc2nnc(-c3ccccc3)n2-c2ccc(Cl)cc2)o1`, the “hERG current change (%, negative = inhibition) at 10uM” value is given as -21.8%.

As to `CC(C)(C)CC(=O)NCCc1csc(-c2ccccc2)n1`, the “hERG current change (%, negative = inhibition) at 10uM” value was found to be -7.63%.
